Data: PubChem BioAssay (NCATS)
Where “and” joins values, the source holds several entries; their conditions need not be identical. Identical values can stand only once. Records with an inconclusive call do not appear. Calls of active or inactive are those of the source. Unless noted, the call rests on the fitted dose curve; in most records, active means well fitted curve in the direction sought with a large enough effect; inconclusive means small, poorly fitted or top-dose-only effect, or another doubt; inactive means no such curve, though single readings can be large; an effect the other way counts as inactive or inconclusive.

Experiments:
[1] = target: Endonuclease 4 (Escherichia coli (strain K12)) (UniProt P0A6C1); assay: Counterscreen for APE1 Inhibitors: qHTS Validation Assay for Inhibitors of Endonuclease IV (AID 1708)
Outline: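 qHTS concentration-response format; LOPAC1280 tested under APE1-screen conditions. 2 nM enzyme, 15 min compound preincubation at RT, then 50 nM TAMRA/BHQ-2 abasic substrate; kinetic fluorescence read, three reads at 60 s intervals.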

[2] = qHTS for differential inhibitors of proliferation of Plasmodium falciparum line 7G8 (AID 1815);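 further: potency means the concentration at half of the fitted maximal effect; parasite growth measured after three days of incubation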
[3] = qHTS for differential inhibitors of proliferation of Plasmodium falciparum line GB4 (AID 1816); details: Potency: Plasmodium falciparum GB4 proliferation inhibition;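 further: potency means the concentration at half of the fitted maximal effect; parasite growth measured after 72 h incubation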
[4] = qHTS for differential inhibitors of proliferation of Plasmodium falciparum line 3D7 (AID 1876); further: potency means the concentration at half of the fitted maximal effect
[5] = qHTS for differential inhibitors of proliferation of Plasmodium falciparum line D10 (AID 1877);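 further: potency means the concentration at half of the fitted maximal effect; parasites grown with compound for 72 h before DNA staining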
[6] = qHTS for differential inhibitors of proliferation of Plasmodium falciparum line W2 (AID 1883); details: Potency: Plasmodium falciparum W2 proliferation inhibition;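 further: potency means the concentration at half of the fitted maximal effect; parasites grown with compound for 72 h before lysis and staining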
[7] = target: ATP-dependent DNA helicase Q1 (Homo sapiens) (UniProt P46063); assay: qHTS Validation Assay for Inhibitors of RecQ-Like Dna Helicase 1 (RECQ1) (AID 2353)
Outline: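 50 nM RECQ1T1 preincubated 15 min with compound in Tris pH 8.0 buffer with MgCl2, DTT, Tween-20 and 2.5 ug/ml poly(dI-dC); started with 200 nM TAMRA/BHQ-2 forked duplex and 2 mM ATP. Unwinding read as fluorescence (525/598 nm), two reads 2 h apart.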

[8] = Cytometric Cell-Based qHTS for Inhibitors of the mTORC1 Signaling Pathway in MEF (Tsc2-/-, p53-/-) Cells (AID 2660);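 further: Tsc2 and p53 null MEFs carrying empty vector with compound for 24 h; percent of cells above a phospho-rpS6 to PI ratio cutoff in each well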
Outline: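 Immunofluorescence qHTS of rpS6 Ser235/236 phosphorylation: MEFs (Tsc2-/-, p53-/-) treated 24 h, 37 C, in DMEM + 10% FBS. Alexa-488 signal normalized to PI count, referenced to rapamycin (7.5 nM) and DMSO; PI cell number recorded for viability.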

[9] = High Content Imaging Cell-Based qHTS for Inhibitors of the mTORC1 Signaling Pathway in MEF (Tsc2-/-, p53-/-) Cells (AID 2666); details: at 38.3 µM (top of the series);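 further: percent of cells scored positive for phospho-rpS6 Ser235/236 immunostaining by imaging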
Outline: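 Cells were plated, dosed with compound after 24 hrs, and incubated another 24 hrs at 37 degree Celsius. Fixed cells were immunostained for phospho-rpS6 Ser235/236 and counterstained, and the normalized signal was scored as % active cells against rapamycin and DMSO controls.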

[10] = High Content Imaging Cell-Based qHTS for Inhibitors of the mTORC1 Signaling Pathway in MEF Cells (AID 2667);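 further: Tsc2-/- p53-/- MEFs stably re-expressing wild-type Tsc2 exposed 24 h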
Outline: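 Immunofluorescence for rpS6 phosphorylation in MEFs of Tsc2-/-, p53-/- background rescued with WT Tsc2. Compound exposure lasted 24 hrs. Inhibition was scored against rapamycin-treated control wells.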

[11] = Cytometry Cell-Based qHTS for Inhibitors of the mTORC1 Signaling Pathway in MEF cells (AID 2668);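 further: Tsc2-/- p53-/- mouse embryonic fibroblasts stably re-expressing wild-type Tsc2; percent cells positive for phospho-rpS6 Ser235/236 relative to propidium iodide stain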
Outline: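 WT MEFs (Tsc2-/-, p53-/- stably re-expressing WT Tsc2) in DMEM + 10% FBS received compounds 24 hrs after plating, for 24 hrs at 37 degree Celsius. Fixed cells stained with Alexa-488 anti-phospho-rpS6 Ser235/236 and propidium iodide; laser-scanning cytometry read-out.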

[12] = Validation screen for small molecules that induce DNA re-replication in MCF 10A normal breast cells (AID 463097); further: potency means the concentration at half of the fitted maximal effect; nearly all actives have a fitted effect of over 60% in size
Outline: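 Readout: Hoechst nuclear fluorescence intensity, 405 ex / 500-530 em, by scanning plate imager; re-replication scored as increase in nuclei with elevated DNA content. Cells exposed to compound 48 hr, 37 C, 5% CO2 beforehand.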

[13] = target: DNA polymerase III PolC-type (Bacillus subtilis (strain 168)) (UniProt P13267); assay: qHTS Validation Assay for the Inhibitors of DNA Replication in Gram-Positive Bacteria (AID 485295);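 further: PicoGreen fluorescence of double-stranded DNA made on primed circular M13 template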
Outline: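 Reconstituted B. subtilis holoenzyme (Pol III, beta clamp, SSB, primase) was preincubated with compound at room temperature, then given single-stranded circular M13Gori plus dNTPs and NTPs. EDTA-containing PicoGreen stopped the reaction, and dsDNA product was read by fluorescence.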

[14] = target: Tumor susceptibility gene 101 protein (Homo sapiens) (UniProt Q99816); assay: qHTS Validation Assay for Iinhibitors of HIV-1 Budding by Blocking the Interaction of PTAP/TSG101 (AID 485342; calls by dose curve)
Outline: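 Tsg101 binding domain (10 uM final) in pH 7.5 HEPES/NaCl/Tween 20/EDTA/TCEP buffer was mixed with pin-transferred compounds, then FITC-labeled PTAP peptide (50 nM final) was added; after 20 min at r.t., fluorescence polarization was read.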

[15] = target: Thioredoxin reductase 1, cytoplasmic (Rattus norvegicus) (UniProt O89049); assay: qHTS Assay for Inhibitors of Mammalian Selenoprotein Thioredoxin Reductase 1 (TrxR1) (AID 488773); details: Potency: inhibition;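 further: drop in NADPH fluorescence over an 8 min run after selenite addition; nearly all actives have a fitted effect of over 40% in size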
Outline: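 Steps: enzyme (90 nM) plus NADPH (400 uM final), 5 min at ~22 deg C; compound added, 15 min; selenite (400 uM final) added; fluorescence followed for 8 min. Concentration-response curves derived from the normalized delta values.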

[16] = target: Flap endonuclease 1 (Homo sapiens) (UniProt P39748); assay: qHTS Validation Assay for the Inhibitors of Human Flap endonuclease 1 (FEN1) (AID 488816); further: potency means the concentration at half of the fitted maximal effect
Outline: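 Readings taken at 0 and 15 min after starting the reaction with 50 nM (final) substrate supplied the signal. Compounds had first sat with 10 nM FEN1 reagent for 15 min at room temperature. Values come from Hill-equation concentration-response fits.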

[17] = target: M-phase phosphoprotein 8 (Homo sapiens) (UniProt Q99549); assay: qHTS Validation Assay for Inhibitors for MPP8 Chromodomain Interactions with Methylated Histone Tails (AID 488949); further: potency means the concentration at half of the fitted maximal effect; nearly all actives have a fitted effect of over 55% in size
Outline: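 MPP8 (50 nM) was preincubated with biotinylated H3(1-18)K9me3 peptide (50 nM) in PBS pH 7.4, 0.01% Tween-20 for 30 min at room temperature, then with compounds for 30 min; binding was detected by AlphaScreen.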

[18] = target: Chromobox protein homolog 1 (Homo sapiens) (UniProt P83916); assay: qHTS Validation Assay for Inhibitors of HP1-beta Chromodomain Interactions with Methylated Histone Tails (AID 488953); further: potency means the concentration at half of the fitted maximal effect; nearly all actives have a fitted effect of over 50% in size
Outline: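 50 nM HP1-beta + 50 nM biotin-H3(1-18)K9me3, PBS pH 7.4, 0.01% Tween-20, 30 min RT; compound added, 30 min RT; AlphaScreen beads 10 ug/mL final, 30 min dark; luminescence read.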

[19] = target: Methanococcus maripaludis chaperonin (MmCpn) (UniProt Q6LX38); assay: High-Throughput Screening for Modulators of Cytosolic Chaperonin Activity: MmCpn Primary Screen (AID 488978);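 further: 50 nM MmCpn enzyme hydrolysing 30 µM ATP at 37 °C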
Outline: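 MmCpn (50 nM final) was preincubated with compound 5 min at RT, then 30 uM ATP (final) was added and the reaction ran 10 min at 37C. ADP produced was detected by Transcreener HTRF (ex 320 nm; em 590/665 nm).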

[20] = target: Transient receptor potential cation channel subfamily V member 1 (Homo sapiens) (UniProt Q8NER1); assay: HTS Assay for Compounds that Act as Enhancers of the Vanilloid Receptor 1 (AID 488979)
Outline: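 Calcium influx kinetics via Fluo-8 (480/520 nm) in TRPV1-expressing cells, 2000/well cultured overnight at 35.5C. Compound-alone read 3 min (agonist phase), followed by EC20 capsaicin challenge for 2 min (enhancer phase).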

[21] = target: Thyrotropin receptor (Homo sapiens) (UniProt P16473); assay: qHTS Assay for Antagonists of the Thyroid Stimulating Hormone Receptor (AID 488980)
Outline: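 HEK293 cells transfected with human TSHR, suspended in HEPES-buffered HBSS with 70 uM RO 20-1724, were treated with compounds plus TSH at EC80 (4 nM final). cAMP was measured by competitive HTRF (cryptate anti-cAMP antibody, cAMP-d2 acceptor).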

Measured: Potency

M-phase phosphoprotein 8 (Homo sapiens), sequence (Q99549 whole entry, looked up): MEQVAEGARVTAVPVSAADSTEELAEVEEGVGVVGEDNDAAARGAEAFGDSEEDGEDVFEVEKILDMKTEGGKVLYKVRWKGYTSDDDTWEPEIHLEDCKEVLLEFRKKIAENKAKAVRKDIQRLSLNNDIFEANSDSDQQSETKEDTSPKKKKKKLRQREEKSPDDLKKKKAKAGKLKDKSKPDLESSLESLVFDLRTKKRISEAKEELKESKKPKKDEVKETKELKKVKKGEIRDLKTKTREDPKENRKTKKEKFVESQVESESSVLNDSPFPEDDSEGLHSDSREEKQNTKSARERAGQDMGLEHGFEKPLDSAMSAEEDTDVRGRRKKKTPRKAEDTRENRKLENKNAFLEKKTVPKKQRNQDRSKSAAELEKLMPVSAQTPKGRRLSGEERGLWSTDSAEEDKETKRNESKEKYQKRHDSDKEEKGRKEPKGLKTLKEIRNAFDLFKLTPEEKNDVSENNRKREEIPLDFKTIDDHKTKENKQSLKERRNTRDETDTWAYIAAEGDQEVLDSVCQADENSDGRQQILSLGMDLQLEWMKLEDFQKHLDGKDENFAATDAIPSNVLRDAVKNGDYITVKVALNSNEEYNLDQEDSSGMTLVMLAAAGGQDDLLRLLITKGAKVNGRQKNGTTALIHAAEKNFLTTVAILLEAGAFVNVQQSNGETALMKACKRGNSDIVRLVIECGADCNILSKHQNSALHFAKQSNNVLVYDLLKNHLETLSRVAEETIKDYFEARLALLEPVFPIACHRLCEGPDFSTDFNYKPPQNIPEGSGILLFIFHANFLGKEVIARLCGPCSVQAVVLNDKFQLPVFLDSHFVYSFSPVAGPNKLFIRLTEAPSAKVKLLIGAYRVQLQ
Thyrotropin receptor (Homo sapiens), sequence (P16473 whole entry, looked up): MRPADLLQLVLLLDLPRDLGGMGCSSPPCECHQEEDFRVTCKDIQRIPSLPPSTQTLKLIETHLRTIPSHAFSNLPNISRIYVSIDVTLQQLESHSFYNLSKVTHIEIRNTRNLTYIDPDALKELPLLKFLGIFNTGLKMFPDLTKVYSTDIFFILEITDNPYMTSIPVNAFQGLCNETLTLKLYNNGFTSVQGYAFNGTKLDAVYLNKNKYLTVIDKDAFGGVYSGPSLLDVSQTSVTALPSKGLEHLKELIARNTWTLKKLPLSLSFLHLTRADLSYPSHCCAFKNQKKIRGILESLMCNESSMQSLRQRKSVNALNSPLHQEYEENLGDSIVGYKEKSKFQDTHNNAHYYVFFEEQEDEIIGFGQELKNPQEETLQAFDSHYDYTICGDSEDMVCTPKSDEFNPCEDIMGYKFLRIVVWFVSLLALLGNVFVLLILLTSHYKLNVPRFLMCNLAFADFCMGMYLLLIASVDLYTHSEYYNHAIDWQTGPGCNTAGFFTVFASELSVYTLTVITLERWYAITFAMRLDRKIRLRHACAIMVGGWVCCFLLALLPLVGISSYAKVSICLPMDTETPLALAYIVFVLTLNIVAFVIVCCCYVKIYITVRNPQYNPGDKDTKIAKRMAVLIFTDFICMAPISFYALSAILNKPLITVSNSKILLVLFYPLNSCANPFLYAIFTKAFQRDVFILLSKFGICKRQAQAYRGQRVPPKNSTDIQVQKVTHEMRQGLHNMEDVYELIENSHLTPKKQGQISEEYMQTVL
Tumor susceptibility gene 101 protein (Homo sapiens), sequence (Q99816 whole entry, looked up, the tested form may be a part): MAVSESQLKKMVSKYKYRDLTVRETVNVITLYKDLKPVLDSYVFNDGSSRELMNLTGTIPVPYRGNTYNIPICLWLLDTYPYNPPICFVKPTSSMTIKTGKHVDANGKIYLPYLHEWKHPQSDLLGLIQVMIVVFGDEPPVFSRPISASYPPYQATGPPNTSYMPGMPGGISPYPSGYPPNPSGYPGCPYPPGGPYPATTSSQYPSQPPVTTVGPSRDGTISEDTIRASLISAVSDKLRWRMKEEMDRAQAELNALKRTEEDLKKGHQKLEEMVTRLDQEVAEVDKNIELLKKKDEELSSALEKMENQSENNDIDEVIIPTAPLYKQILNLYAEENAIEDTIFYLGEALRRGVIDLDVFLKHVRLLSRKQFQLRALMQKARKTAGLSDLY
Flap endonuclease 1 (Homo sapiens), sequence (P39748 whole entry, looked up): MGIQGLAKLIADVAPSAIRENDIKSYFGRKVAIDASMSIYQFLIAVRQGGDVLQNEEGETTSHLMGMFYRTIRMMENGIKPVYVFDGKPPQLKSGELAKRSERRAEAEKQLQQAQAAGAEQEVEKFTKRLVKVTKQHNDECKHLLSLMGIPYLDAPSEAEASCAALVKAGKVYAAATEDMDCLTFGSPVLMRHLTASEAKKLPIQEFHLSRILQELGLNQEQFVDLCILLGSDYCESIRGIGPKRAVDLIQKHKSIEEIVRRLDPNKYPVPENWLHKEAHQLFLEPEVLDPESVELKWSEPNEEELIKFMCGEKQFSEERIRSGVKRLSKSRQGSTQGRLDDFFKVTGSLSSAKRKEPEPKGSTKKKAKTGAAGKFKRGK
Methanococcus maripaludis chaperonin (MmCpn), sequence (Q6LX38 1-543): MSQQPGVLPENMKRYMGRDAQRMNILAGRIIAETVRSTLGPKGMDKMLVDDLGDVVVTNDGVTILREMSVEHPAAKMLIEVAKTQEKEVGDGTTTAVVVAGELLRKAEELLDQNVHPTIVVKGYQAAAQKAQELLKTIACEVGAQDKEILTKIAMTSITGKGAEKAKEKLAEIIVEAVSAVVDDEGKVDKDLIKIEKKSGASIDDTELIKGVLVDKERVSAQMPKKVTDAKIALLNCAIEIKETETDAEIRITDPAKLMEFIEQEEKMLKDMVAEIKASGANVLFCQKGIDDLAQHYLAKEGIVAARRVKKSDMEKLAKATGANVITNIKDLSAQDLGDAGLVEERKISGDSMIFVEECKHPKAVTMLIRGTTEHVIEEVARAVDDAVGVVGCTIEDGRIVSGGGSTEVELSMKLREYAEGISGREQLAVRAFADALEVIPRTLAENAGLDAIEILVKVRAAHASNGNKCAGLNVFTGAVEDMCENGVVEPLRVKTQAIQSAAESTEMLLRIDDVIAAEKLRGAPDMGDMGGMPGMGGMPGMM
Thioredoxin reductase 1, cytoplasmic (Rattus norvegicus), sequence (O89049 whole entry, looked up): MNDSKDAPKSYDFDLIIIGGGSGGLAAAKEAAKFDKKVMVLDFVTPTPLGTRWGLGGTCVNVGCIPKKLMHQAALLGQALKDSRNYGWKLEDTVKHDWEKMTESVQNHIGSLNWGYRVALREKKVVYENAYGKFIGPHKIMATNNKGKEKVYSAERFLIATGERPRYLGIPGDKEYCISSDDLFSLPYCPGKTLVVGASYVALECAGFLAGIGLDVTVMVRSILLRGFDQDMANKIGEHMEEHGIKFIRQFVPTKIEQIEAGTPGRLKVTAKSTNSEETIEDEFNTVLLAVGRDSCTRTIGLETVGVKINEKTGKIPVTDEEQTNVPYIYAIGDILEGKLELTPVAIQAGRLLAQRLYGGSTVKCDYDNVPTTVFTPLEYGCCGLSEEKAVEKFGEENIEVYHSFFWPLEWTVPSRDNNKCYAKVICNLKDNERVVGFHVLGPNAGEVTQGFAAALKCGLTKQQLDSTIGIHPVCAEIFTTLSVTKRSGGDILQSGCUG
DNA polymerase III PolC-type (Bacillus subtilis (strain 168)), sequence (P13267 whole entry, looked up): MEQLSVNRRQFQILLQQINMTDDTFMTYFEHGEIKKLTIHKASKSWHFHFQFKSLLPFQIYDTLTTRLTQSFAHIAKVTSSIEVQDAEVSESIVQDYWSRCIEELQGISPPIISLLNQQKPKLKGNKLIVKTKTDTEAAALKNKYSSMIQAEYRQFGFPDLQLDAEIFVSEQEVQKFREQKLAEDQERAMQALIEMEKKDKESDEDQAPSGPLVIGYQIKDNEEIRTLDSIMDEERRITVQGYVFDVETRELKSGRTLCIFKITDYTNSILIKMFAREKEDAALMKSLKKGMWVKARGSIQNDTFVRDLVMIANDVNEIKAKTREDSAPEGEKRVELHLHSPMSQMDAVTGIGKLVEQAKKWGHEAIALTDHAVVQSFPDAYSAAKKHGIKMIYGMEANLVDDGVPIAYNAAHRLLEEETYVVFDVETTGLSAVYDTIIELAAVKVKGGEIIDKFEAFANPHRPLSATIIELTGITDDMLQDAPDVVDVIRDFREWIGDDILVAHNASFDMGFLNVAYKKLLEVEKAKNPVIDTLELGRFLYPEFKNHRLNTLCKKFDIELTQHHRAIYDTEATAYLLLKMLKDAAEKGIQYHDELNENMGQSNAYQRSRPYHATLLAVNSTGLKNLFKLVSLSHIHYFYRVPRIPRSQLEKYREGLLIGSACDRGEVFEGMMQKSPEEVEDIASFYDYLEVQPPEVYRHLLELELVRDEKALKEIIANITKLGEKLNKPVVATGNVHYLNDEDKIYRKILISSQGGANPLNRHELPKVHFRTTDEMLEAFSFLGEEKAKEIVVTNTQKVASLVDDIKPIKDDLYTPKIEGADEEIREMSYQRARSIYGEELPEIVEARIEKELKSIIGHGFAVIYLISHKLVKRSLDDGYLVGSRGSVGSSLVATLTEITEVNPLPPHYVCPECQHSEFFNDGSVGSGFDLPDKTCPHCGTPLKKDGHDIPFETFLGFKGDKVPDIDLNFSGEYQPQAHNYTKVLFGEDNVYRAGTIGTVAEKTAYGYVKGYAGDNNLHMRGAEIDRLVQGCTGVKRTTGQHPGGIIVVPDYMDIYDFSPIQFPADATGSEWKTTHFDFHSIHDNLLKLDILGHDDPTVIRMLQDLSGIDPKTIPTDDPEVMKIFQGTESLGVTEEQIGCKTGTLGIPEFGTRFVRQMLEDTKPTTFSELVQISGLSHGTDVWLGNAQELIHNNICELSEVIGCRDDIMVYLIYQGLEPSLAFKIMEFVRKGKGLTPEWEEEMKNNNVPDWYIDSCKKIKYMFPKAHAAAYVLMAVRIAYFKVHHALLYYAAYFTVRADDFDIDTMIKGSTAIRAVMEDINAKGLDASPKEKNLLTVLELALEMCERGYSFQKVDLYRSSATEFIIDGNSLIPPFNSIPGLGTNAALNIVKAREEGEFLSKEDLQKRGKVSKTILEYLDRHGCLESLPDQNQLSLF

N#C/C(=C\c1ccc(O)c(O)c1)C(=O)Nc1ccccc1
active: [2] 8.91 µM | [3] 14.1 µM | [4] 12.6 µM | [5] 10 µM | [6] 7.94 µM | [12] 12.6 µM | [16] 18.9 µM | [17] 12.6 µM and 10.6 µM | [18] 12.6 µM
inactive: all other assays above
